Screening results: PubChem BioAssay, several laboratories
Hits are enriched below; roughly 32% of the tested compounds scored in any of these assays.
PostGolgi ctrl – growth inhibition of yeast control strain, primary screen, counter-screen for post-Golgi transport modulator project. inhibition, % at 10 µM. efflux-deficient yeast background strain, growth absorbance A615, 16 h. AID 738, 2007. 5% of 98,000 active
CYP2C9 inhib – blockers of cytochrome P450 2C9 activity – biochemical, luminescence, ADME assay, primary screen; P11712; CYP2C9 Supersomes, luciferin-H conversion; inhibition, % at 5 µM; 20% of 96,000 active;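 active = blocking of liver enzyme CYP2C9 beyond about 50% at 5 µM, limit read from the data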
Target sequence (P11712 whole entry, looked up): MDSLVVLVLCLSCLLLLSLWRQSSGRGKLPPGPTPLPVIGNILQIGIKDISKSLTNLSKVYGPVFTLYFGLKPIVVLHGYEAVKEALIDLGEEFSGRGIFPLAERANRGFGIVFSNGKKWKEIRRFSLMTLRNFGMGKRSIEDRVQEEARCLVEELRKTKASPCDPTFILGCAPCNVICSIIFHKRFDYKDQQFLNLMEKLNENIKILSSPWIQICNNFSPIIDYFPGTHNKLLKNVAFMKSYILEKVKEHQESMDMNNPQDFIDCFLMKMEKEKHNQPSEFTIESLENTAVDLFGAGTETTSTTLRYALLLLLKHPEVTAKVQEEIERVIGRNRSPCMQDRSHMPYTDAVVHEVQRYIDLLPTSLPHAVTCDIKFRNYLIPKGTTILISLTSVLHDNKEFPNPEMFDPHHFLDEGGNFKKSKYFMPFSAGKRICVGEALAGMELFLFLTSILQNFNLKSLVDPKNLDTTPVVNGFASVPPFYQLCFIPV
CYP2C19 inhib – blockers of cytochrome P450 2C19 activity – biochemical, luminescence, ADME assay, primary screen. P33261. CYP2C19 Supersomes, luciferin-H EGE luminescence, 30 min. inhibition, % at 5 µM. 21% of 96,000 active;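 active = CYP2C19 inhibition above a set limit at 5 µM in the primary screen, cut at about 50% in these data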
CYP2C9 activ – human CYP2C9 activators, primary screen, biochemical, luminescence; Cytochrome P450 2C9 (Homo sapiens), P11712; recombinant CYP2C9, luciferin-H conversion; active compounds read high; factor 1 = untreated enzyme, 0 = blocked; activation factor at 5 µM; 1.4% of 96,000 active; AID 1024, 2008;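 active = activation factor of 2 or more for CYP2C9 at a 5 µM dose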
CYP2C19 activ – human CYP2C19 activators, primary screen, biochemical, luminescence. 96,000 tested, under 10 active. recombinant CYP2C19, luciferin-H EGE luminescence; active compounds read high; 0 = fully inhibited enzyme, 1 = untreated enzyme. Cytochrome P450 2C19 (Homo sapiens), P33261. activation factor at 5 µM;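 active = activation factor of at least 2 at 5 µM in the primary screen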
PostGolgi yeast – phenotypic screen on post-Golgi transport, primary screen | post-Golgi transport phenotypic cell assay | inhibition, % at 10 µM | 0.9% of 98,000 active | AID 739, 2007;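 also: yeast cells grown in 1536-well plates; yeast grown about 18 h at 30C before absorbance read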
Hits are given with their value. Rule as the data show it, unless noted: active = inhibition above about 30%; inactive = the rest.

Results for COc1ccc2c(c1)c(CC(=O)Nc1ccc(C)cc1)c(C)n2C(=O)c1ccc(Cl)cc1 ?
PostGolgi ctrl: inactive; CYP2C9 inhib: 88.6; CYP2C19 inhib: 68.8; CYP2C9 activ: inactive; CYP2C19 activ: inactive; PostGolgi yeast: inactive

Results for CNC(=O)CSc1nnc(-c2ccco2)n1-c1ccccc1OC ?
CYP2C9 inhib: inactive; CYP2C19 inhib: inactive; CYP2C9 activ: inactive; CYP2C19 activ: inactive

How did O=C(CSc1nnc(NC(=O)c2ccco2)s1)NC1CCCCC1 do in these assays?
PostGolgi ctrl: inactive; CYP2C9 inhib: inactive; CYP2C19 inhib: inactive; CYP2C9 activ: inactive; CYP2C19 activ: inactive; PostGolgi yeast: inactive

How did CCn1c(COc2ccc3c(c2)CCCC3)nnc1SCC(=O)Nc1nccs1 do in these assays?
PostGolgi ctrl: inactive; CYP2C9 inhib: inactive; CYP2C19 inhib: inactive; CYP2C9 activ: inactive; CYP2C19 activ: inactive; PostGolgi yeast: inactive

Results for C=CCOc1c(Br)cc(C2NC(=O)NC(C)=C2C(C)=O)cc1OCC (centres undefined) ?
PostGolgi ctrl: inactive; CYP2C9 inhib: inactive; CYP2C19 inhib: inactive; CYP2C9 activ: inactive; CYP2C19 activ: inactive; PostGolgi yeast: inactive

Results for CCN(Cc1ccccc1)S(=O)(=O)c1ccc(C(=O)Nc2nnc(-c3ccccc3OC)o2)cc1 ?
PostGolgi ctrl: inactive; CYP2C9 inhib: 70.1; CYP2C19 inhib: inactive; CYP2C9 activ: inactive; CYP2C19 activ: inactive; PostGolgi yeast: inactive

What do the screens show for `Cc1nc(-c2coc3cc(OCC(=O)O)ccc3c2=O)cs1`?
PostGolgi ctrl: inactive; CYP2C9 inhib: inactive; CYP2C19 inhib: inactive; CYP2C9 activ: inactive; CYP2C19 activ: inactive; PostGolgi yeast: inactive

What do the screens show for `O=C1C2C(C(=O)N1/N=C/c1ccco1)C1C=CC2C12CC2` (centres undefined)?
PostGolgi ctrl: inactive; CYP2C9 inhib: inactive; CYP2C19 inhib: 99; CYP2C9 activ: inactive; CYP2C19 activ: inactive; PostGolgi yeast: inactive

Results for Cc1nn(-c2ccc(F)cc2)c(C)c1NS(=O)(=O)c1ccc(Cl)cc1 ?
PostGolgi ctrl: inactive; CYP2C9 inhib: 91; CYP2C19 inhib: 100; CYP2C9 activ: inactive; CYP2C19 activ: inactive; PostGolgi yeast: inactive

What do the screens show for `O=C(c1cccs1)N1CCn2c1nc1ccccc12`?
PostGolgi ctrl: inactive; CYP2C9 inhib: inactive; CYP2C19 inhib: inactive; CYP2C9 activ: inactive; CYP2C19 activ: inactive; PostGolgi yeast: inactive

What do the screens show for `CCCCN(C)C/C(O)=C(\C#N)c1nc(-c2ccccc2)cs1`?
PostGolgi ctrl: inactive; CYP2C9 inhib: inactive; CYP2C19 inhib: inactive; CYP2C9 activ: inactive; CYP2C19 activ: inactive; PostGolgi yeast: inactive

Results for COc1ccc(C2C(C#N)=C(N)OC3=C2C(=O)CCC3)c(OC)c1OC (centres undefined) ?
PostGolgi ctrl: inactive; CYP2C9 inhib: inactive; CYP2C19 inhib: inactive; CYP2C9 activ: inactive; CYP2C19 activ: inactive; PostGolgi yeast: inactive

How did CCc1cc2cc3c(cc2nc1SCC(=O)Nc1nnc(C)s1)OCCO3 do in these assays?
PostGolgi ctrl: inactive; CYP2C9 inhib: 59; CYP2C19 inhib: inactive; CYP2C9 activ: inactive; CYP2C19 activ: inactive; PostGolgi yeast: inactive

What do the screens show for `COc1ccc(C(=O)c2oc3ccccc3c2N)cc1`?
PostGolgi ctrl: inactive; CYP2C9 inhib: inactive; CYP2C19 inhib: 69; CYP2C9 activ: inactive; CYP2C19 activ: inactive; PostGolgi yeast: inactive

What do the screens show for `CCNC(=O)NC(=O)CSc1nc2ccccc2n1CC(C)C`?
PostGolgi ctrl: inactive; CYP2C9 inhib: inactive; CYP2C19 inhib: inactive; CYP2C9 activ: inactive; CYP2C19 activ: inactive; PostGolgi yeast: inactive

What do the screens show for `O=C(Nc1ccc(S(=O)(=O)N2CCCCC2)cc1)c1ccc(CN2CCc3ccccc3C2)cc1`?
PostGolgi ctrl: 54; CYP2C9 inhib: 68; CYP2C19 inhib: inactive; CYP2C9 activ: inactive; CYP2C19 activ: inactive; PostGolgi yeast: inactive

Results for O=C(c1ccccc1S(=O)(=O)NCc1ccccc1)N1CCCCC1 ?
PostGolgi ctrl: inactive; CYP2C9 inhib: inactive; CYP2C19 inhib: 89; CYP2C9 activ: inactive; CYP2C19 activ: inactive; PostGolgi yeast: inactive

How did COc1ccc2[nH]c(C(=O)O)c(NS(=O)(=O)c3ccc(Cl)s3)c2c1 do in these assays?
PostGolgi ctrl: inactive; CYP2C9 inhib: 99; CYP2C19 inhib: 79; CYP2C9 activ: inactive; CYP2C19 activ: inactive; PostGolgi yeast: inactive

What do the screens show for `COc1cccc(-c2csc(N3CCN(S(=O)(=O)c4ccc(F)cc4)CC3)n2)c1`?
PostGolgi ctrl: 37; CYP2C9 inhib: inactive; CYP2C19 inhib: inactive; CYP2C9 activ: inactive; CYP2C19 activ: inactive; PostGolgi yeast: inactive

What do the screens show for `COc1ccc(-n2c(C)cc(C(=O)COc3ccc(-n4cnnn4)cc3)c2C)cc1`?
PostGolgi ctrl: inactive; CYP2C9 inhib: inactive; CYP2C19 inhib: inactive; CYP2C9 activ: inactive; CYP2C19 activ: inactive; PostGolgi yeast: inactive

Results for CC(=O)Nc1ccc(S(=O)(=O)Nc2cccc(C(=O)NC(C)(C)C)c2)cc1 ?
PostGolgi ctrl: inactive; CYP2C9 inhib: inactive; CYP2C19 inhib: inactive; CYP2C9 activ: inactive; CYP2C19 activ: inactive; PostGolgi yeast: inactive

Results for Cc1ccc2ccc(S(=O)(=O)n3nc(C)cc3C)cc2c1 ?
PostGolgi ctrl: inactive; CYP2C9 inhib: inactive; CYP2C19 inhib: 61.0; CYP2C9 activ: inactive; CYP2C19 activ: inactive; PostGolgi yeast: inactive

What do the screens show for `CCc1ccc(C2CC(c3ccc(Cl)cc3)=NNC2=O)cc1` (centres undefined)?
PostGolgi ctrl: inactive; CYP2C9 inhib: inactive; CYP2C19 inhib: 84; CYP2C9 activ: inactive; CYP2C19 activ: inactive; PostGolgi yeast: inactive

How did COc1cc(NC(=O)CN(c2cc(C)cc(C)c2)S(=O)(=O)c2c(C)noc2C)cc(OC)c1 do in these assays?
PostGolgi ctrl: inactive; CYP2C9 inhib: inactive; CYP2C19 inhib: inactive; CYP2C9 activ: inactive; CYP2C19 activ: inactive; PostGolgi yeast: inactive

How did CCc1ccc(N(CC(=O)Nc2ccc(OC)cc2OC)S(C)(=O)=O)cc1 do in these assays?
PostGolgi ctrl: inactive; CYP2C9 inhib: 97; CYP2C19 inhib: 88; CYP2C9 activ: inactive; CYP2C19 activ: inactive; PostGolgi yeast: inactive

Results for O=C(NCC(=O)N(Cc1ccco1)C(C(=O)NC1CCCCC1)c1cccnc1)c1cccs1 (centres undefined) ?
PostGolgi ctrl: inactive; CYP2C9 inhib: inactive; CYP2C19 inhib: 57; CYP2C9 activ: inactive; CYP2C19 activ: inactive; PostGolgi yeast: inactive

What do the screens show for `COc1ccc(S(=O)(=O)N2Cc3ccccc3CC2C(=O)O)cc1` (centres undefined)?
PostGolgi ctrl: inactive; CYP2C9 inhib: inactive; CYP2C19 inhib: inactive; CYP2C9 activ: inactive; CYP2C19 activ: inactive; PostGolgi yeast: inactive
